High-throughput results (PubChem)
MITF TRPM1 inh = inhibitors of MITF-driven TRPM1 promoter in melanoma cells; 0.83% of 330,000 active; SK-MEL-5 TRPM1 promoter luciferase, 24 h; inhibition, % at 12.5 µM; AID 488899;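 active = mean inhibition across replicates of 60% or more, whatever share of single replicates reaches that level; inconclusive = some that reach 60%, reason not given; inactive = mean inhibition across replicates below 60%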
EWS-Fli inh = blocks EWS/Fli oncoprotein-driven transcription; 0.67% of 350,000 active; inhibition, % at 12.6 µM; AID 651661; A673 NR0B1-luciferase reporter, viability-normalised;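 active = mean inhibition of at least 50% after viability correction, with every replicate also passing that limit; inconclusive = mean reaches 50% but only one of two replicates passes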;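 also: firefly luciferase signal divided by Alamar Blue viability fluorescence both relative to DMSO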
esBAF inh = blocks esBAF chromatin remodeling in mouse ES cells | Bmi1-luciferase knock-in reporter, 24 h; 100% = twice the neutral-well signal | reporter increase, % at 12.5 µM | 2% of 350,000 active | AID 602393; in the data active = activation above about 40%; inconclusive = no clear call, values can overlap the other calls;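 also: 0% = median of the plate's neutral control wells and 100% = double that signal; a rise in the Bmi1 reporter signal indicates esBAF inhibition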
PAX8 inh HTS = PAX8 transcriptional activity inhibition; 1.2% of 360,000 active; RMG-I TPO-luciferase reporter, SteadyGlo, 24 h; inhibition, % at 12.6 µM;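 active = mean replicate inhibition at least 60% with every replicate also reaching 60%; inconclusive = only one of the two criteria is met; inactive = mean below 60% and not all replicates reaching 60%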;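 also: luciferase light reporting Pax8 driven TPO promoter activity; plate controls were median of neutral control wells for no effect and mitoxantrone controls for full effect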
Wnt act = activators of Wnt/beta-catenin signaling | activation, % at 9.35 µM | Wnt/beta-catenin reporter cell assay, activator, plate reader | 1.2% of 300,000 active; in the data active = activation above about 30%, passing the limit was not always enough; inconclusive = no clear call, values can overlap the other calls;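 also: 0% = neutral control wells and 100% = positive control wells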
MITF TRPM1 HTS = activators of MITF-driven TRPM1 promoter activity in SK-MEL-5 cells; activation, % at 12.5 µM; SK-MEL-5 TRPM1-promoter luciferase, 24 h; % of positive control, neutral wells = 0; AID 588334; 0.75% of 300,000 active;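 active = mean activation of at least 80% with every replicate also reaching 80%; inconclusive = mean reaches 80% but some replicate falls short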;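 also: 0% = neutral control wells and 100% = parthenolide positive control wells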
An asterisk follows results filed as active. Most compounds without a hit are left out; they make up all but 4% or so of the library.

Screening Cc1c(OCC(=O)NC2CC(C)(C)NC(C)(C)C2)ccc2c1oc(=O)c1ccccc12 returned MITF TRPM1 inh 76*, EWS-Fli inh -5, esBAF inh 1, PAX8 inh HTS -5, Wnt act 1 and MITF TRPM1 HTS -74.
COc1cc2ccccc2cc1C(=O)Nc1cccnc1 was read as MITF TRPM1 inh -64, esBAF inh 48*, PAX8 inh HTS -92, Wnt act 14 and MITF TRPM1 HTS 71.
CC[N+]1(C)CCC(O)(c2ccc(OC)cc2)C(C(=O)c2ccc(OC)cc2)C1 (stereo not drawn) was read as MITF TRPM1 inh -3, EWS-Fli inh -3, PAX8 inh HTS 76*, Wnt act -3 and MITF TRPM1 HTS 6.
`COc1ccc(-c2nc3ccccc3[nH]2)cc1` gave MITF TRPM1 inh -3, EWS-Fli inh 28, Wnt act 17 and MITF TRPM1 HTS 7.
O=[N+]([O-])c1ccc(Sc2nc3ccccc3[nH]2)c(Cl)c1 was read as EWS-Fli inh 4, PAX8 inh HTS 11 and Wnt act -1.
`CC1CCCC(C)N1CCCNC(=O)c1ccc2nc(N3CCOCC3)sc2c1` (stereo not drawn) gave MITF TRPM1 inh -7, EWS-Fli inh 1, esBAF inh -2, PAX8 inh HTS -28, Wnt act -1 and MITF TRPM1 HTS 4.
`O=[N+]([O-])c1ccc(N=Nc2ccc(O)cc2O)cc1` gave MITF TRPM1 inh -13, esBAF inh -6, PAX8 inh HTS 81*, Wnt act 9 and MITF TRPM1 HTS -3.
Screening C=C1C(=O)C23CCC4C(C)(C(=O)OC)CCCC4(C)C2CCC1(O)C3 (stereo not drawn) returned MITF TRPM1 inh 117*, EWS-Fli inh 56*, PAX8 inh HTS 134* and Wnt act -7.
For Cc1c(C(=O)NNC(=O)c2ccccc2O)oc2ccccc12 the results were EWS-Fli inh -24, esBAF inh 59*, PAX8 inh HTS -18 and Wnt act 1.
For COc1ccc(-c2ccc([C@H]3[C@@H](CO)N4C(=O)CN(C(=O)C5CCCC5)C[C@H]34)cc2)cc1 the results were EWS-Fli inh 14 and PAX8 inh HTS -12.
`Cc1nc2nc(-c3ccc(F)cc3)cn2nc1C` gave MITF TRPM1 inh -15, EWS-Fli inh 20, PAX8 inh HTS 3, Wnt act 22 and MITF TRPM1 HTS 18.
CC(C)NC(=O)Nc1ccc2c(c1)C(=O)N([C@H](C)CO)C[C@@H](C)[C@H](CN(C)C(=O)CCC(F)(F)F)OCCCC[C@@H](C)O2 was read as PAX8 inh HTS -8.
Screening Cc1nn(-c2ccccc2)c(C)c1C(=O)OCC(=O)Nc1ccccc1 returned MITF TRPM1 inh -83, EWS-Fli inh -74, esBAF inh 56*, PAX8 inh HTS -50, Wnt act 21 and MITF TRPM1 HTS 86*.
For Nc1ccc(C#Cc2ccc3oc4ccccc4c(=O)c3c2)cc1 the results were MITF TRPM1 inh -53, EWS-Fli inh -110, esBAF inh 42*, PAX8 inh HTS -67, Wnt act 20 and MITF TRPM1 HTS 58.
Screening S=C(Nc1ccccn1)c1ccccn1 returned MITF TRPM1 inh 8, esBAF inh 5 and Wnt act -3.
`Fc1ccccc1CSc1ncnc2c1ncn2C1CCCO1` (stereo not drawn) gave MITF TRPM1 inh -63, EWS-Fli inh -133, esBAF inh 69*, PAX8 inh HTS -136, Wnt act 0 and MITF TRPM1 HTS 59.
Screening O=C1C(C2=C(O)c3ccccc3C2=O)=Nc2ccccc21 returned MITF TRPM1 inh 66* and esBAF inh 6.
`CC(C)(C)c1nnc(NC(=O)COc2ccc3c(c2)OCO3)s1` gave MITF TRPM1 inh -87, EWS-Fli inh -52, esBAF inh 69*, PAX8 inh HTS -130, Wnt act -2 and MITF TRPM1 HTS 85*.
`C=COC(=O)NC1CCc2cc(OC)c(OC)c(OC)c2-c2ccc(SC)c(=O)cc21` (stereo not drawn) gave MITF TRPM1 inh 51, EWS-Fli inh 29, PAX8 inh HTS 65* and Wnt act -8.
CC(C)NC(=O)N(C)C[C@@H]1Oc2ccc(NS(=O)(=O)c3cn(C)cn3)cc2C(=O)N([C@@H](C)CO)C[C@H]1C was read as EWS-Fli inh -6 and esBAF inh -6.
For O=C(c1ccc(COc2ccccc2[N+](=O)[O-])o1)N1CCCCCC1 the results were MITF TRPM1 inh -43, esBAF inh 55*, Wnt act 0 and MITF TRPM1 HTS 43.
For C=CCc1cc(C)ccc1OCCOCCC(C(=O)OCC)C(=O)OCC the results were MITF TRPM1 inh -5, EWS-Fli inh 3, esBAF inh -2, PAX8 inh HTS 79*, Wnt act 0 and MITF TRPM1 HTS 6.
`COc1ccccc1CN1C[C@H](C)[C@H](OC)CN(C)C(=O)c2ccc(NC(C)=O)cc2OC[C@H]1C` gave EWS-Fli inh 1, esBAF inh -3 and PAX8 inh HTS 2.
`Cc1ccc([N+](=O)[O-])cc1S(=O)(=O)Nc1cccc(-c2ccc(N3CCOCC3)nn2)c1` gave MITF TRPM1 inh -78, EWS-Fli inh -58, esBAF inh 37, PAX8 inh HTS -95, Wnt act 14 and MITF TRPM1 HTS 88*.
`C[C@H]1CN([C@@H](C)CO)C(=O)c2cc(NC(=O)Cn3cnnn3)ccc2O[C@H]1CN(C)C` gave EWS-Fli inh 0, esBAF inh 1 and PAX8 inh HTS -2.
`CCOC(=O)/C(N=Nc1ccc2c(c1)OCO2)=C(\C)O` gave MITF TRPM1 inh -106, EWS-Fli inh -82, PAX8 inh HTS -126, Wnt act 7 and MITF TRPM1 HTS 115*.
`Cc1cc(C)nc(N/N=C/c2cccc(Cl)c2)n1` gave MITF TRPM1 inh -31, EWS-Fli inh -18, PAX8 inh HTS -20, Wnt act 2 and MITF TRPM1 HTS 35.
For Cc1noc(C)c1S(=O)(=O)Nc1ccc2c(c1)C(=O)N([C@H](C)CO)C[C@H](C)[C@@H](CN(C)Cc1ccncc1)OCCCC[C@@H](C)O2 the results were EWS-Fli inh 0, esBAF inh -4 and PAX8 inh HTS -21.
For Cc1ccc2nc(-c3ccncc3)cc(C(=O)N3CCOCC3)c2c1 the results were MITF TRPM1 inh 4, esBAF inh 3 and MITF TRPM1 HTS -4.
CCCNC(=O)N(C)C[C@@H]1Oc2cc(C#CCC(C)C)ccc2S(=O)(=O)N([C@@H](C)CO)C[C@H]1C was read as EWS-Fli inh 10 and esBAF inh -6.
Cc1noc(C)c1S(=O)(=O)N(C)C[C@@H]1Oc2c(NS(=O)(=O)c3cn(C)cn3)cccc2C(=O)N([C@H](C)CO)C[C@H]1C was read as EWS-Fli inh -5 and esBAF inh 3.
